This experiment can be described thus: inhibitors of VEEV TC-83 cytopathic effect, confirmation, Vero cells (AID 588727). The conditions noted are these: VEEV TC-83 cytopathic effect inhibition, at 20 µM. On the technique in general: Cytopathic effects are the visible damage that an infection or toxin causes in cultured cells.
The mark [1] stands for this setting: measured here: 10K pilot screen inhibition, stronger effect = higher value.
The mark [2] stands for this setting: stronger effect = higher value unless noted.

Each structure is given as a SMILES string. The whole screen tested about 350,000 compounds, of which about 450 (0.13%) were called active. No rule for the calls is given here. A selection follows. Measured potencies and affinities stand elsewhere.

For `O=c1[nH]c(CSc2ncccn2)nc2c1cnn2-c1ccccc1`, the inhibition (as a rule, the relative decrease from the control value, in per cent) is, setting by setting: (stronger effect = higher value) 5.59% (inactive); under setting [1], 3.44%.
For `c1ccc(-n2ncc3c2ncn2nc(CSc4nc5ccccc5s4)nc32)cc1`, under setting [2], the inhibition result is “inactive”.
On the same count and under the same terms, to `CCc1ccc(OCC(=O)Nc2nnc(-c3ccco3)s2)cc1` belongs 0.88% (inactive); to `Cc1ccc(-n2ncc3c(NCc4cccnc4)ncnc32)c(C)c1`, 1.66% (inactive).
Still for that read-out and setting: the same measure for `Fc1ccc(-n2ncc3c(SCc4cccnc4)ncnc32)cc1`: 3.59% (inactive).
Same read-out and setting: to `CSc1ncnc2c1cnn2-c1ccc(C)cc1C` belongs 8.17% (inactive); to `Cc1ccc(-n2ncc3c(NCc4ccccn4)ncnc32)c(C)c1`, 1.72% (inactive).
On to `COc1ccc(C(C(=O)NCC2CCCO2)N(Cc2ccc(F)cc2)C(=O)CNC(=O)c2ccco2)cc1OC` (centres undefined), for which the inhibition under setting [2] is 1.15% (inactive).
The same measure, in the same setting: the same measure for `Cc1cc(O)ccc1N1C(=O)c2cccc3cc([N+](=O)[O-])cc(c23)C1=O`: “inactive”; for `O=C1c2cccc3cc([N+](=O)[O-])cc(c23)C(=O)N1c1nncs1`: “inactive”.
The same measure, in the same setting: to `Cc1ccc(C)c(OCc2cc(C(=O)N3CCN(c4ccccc4C)CC3C)no2)c1` (centres undefined) belongs 4.26% (inactive); to `Cc1cc(C(=O)N(Cc2nnc(-c3ccc(Cl)cc3)o2)C(C)C)c2ccccc2n1`, 8.49% (inactive).
Same read-out and setting: to `c1ccc(-c2cnnc(-c3ccccn3)n2)cc1` belongs 2.25% (inactive).
With `c1ccc(-c2nc(-c3ccccn3)no2)cc1`, the inhibition result under setting [2] is “inactive”.
Still for that read-out and setting: to `CCCCn1c(N)c(N(CCC(C)C)C(=O)CSc2nnc3ccccn23)c(=O)[nH]c1=O` belongs 0.96% (inactive); to `COCCCNC(=O)/C=C/c1ccc(Cl)cc1`, “inactive”.
Take `CN(C)CCCNC(=O)/C=C/c1ccc2c(c1)OCO2`: the inhibition runs as follows: (stronger effect = higher value) 0.85% (inactive); under setting [1], 1.09%.
In the same order, the values of `Cc1cc(-c2nnc(CCC(=O)NC(C)c3ccc(F)cc3)o2)no1` (centres undefined) are 0.09% (inactive) and 1.8%.
On to `Nc1nnc(SCC(=O)OCC(=O)Nc2ccc(Br)cc2F)s1`, for which the inhibition under setting [2] is 1.19% (inactive).
As to `COc1ccc(S(=O)(=O)N2CCOCC2)cc1C(=O)NCc1ccccc1CN1CCCC1`, the inhibition under setting [2] was 0.08% (inactive).
Regarding `CCc1ccc(-c2nc(CSCC(=O)NCCCN3CCCC3=O)c(C)o2)cc1`, the inhibition under setting [2] was 3.51% (inactive).
Still for that read-out and setting: the same measure for `O=C1N=C(N2CCCCC2)S/C1=C\c1ccccc1F`: 0.16% (inactive); for `CCCOc1ccccc1/C=C1\SC(N)=NC1=O`: 2.5% (inactive); for `CCOC(=O)C1CCCN(c2oc(-c3ccc(OC)cc3)nc2C#N)C1` (centres undefined): 2.16% (inactive).
The same measure, in the same setting: the same measure for `O=C(COC(=O)COc1ccccc1)NCCc1ccccc1`: 0.2% (inactive); for `CCC(=NC(C)c1ccccc1)c1c(O)[nH]c(=O)[nH]c1=O` (centres undefined): 1.39% (inactive).
`CCn1c(SCC(=O)N/N=C/c2ccc(OC)c(OC)c2)nc2ccccc21`: the inhibition was 4.2% (inactive) (stronger effect = higher value) and 2.22% under setting [1].
As to `C=CCSc1nc2ccccc2n1C(=O)/C=C/c1cc(OC)c(OC)c(OC)c1`, under setting [2], the inhibition was 2.65% (inactive).
The same measure, in the same setting: the same measure for `CC(=O)N1CCC(N(CCCOC(C)C)S(=O)(=O)c2ccc([N+](=O)[O-])cc2)CC1`: “inactive”; for `Cc1oc(-c2ccccc2Cl)nc1CSCC(=O)O`: 1.08% (inactive).
Same read-out and setting: to `Cc1ccc(-c2nc(CSCC(=O)N3CCCC3)c(C)o2)cc1` belongs “inactive”; to `O=C(NC(=S)NCCO)c1cn(-c2ccccc2)nc1-c1ccccc1`, 1.03% (inactive); to `COc1ccc(NC(=O)c2cn(-c3ccccc3)nc2-c2ccncc2)cc1`, 8.65% (inactive).
Take `CCN(CC)CCNC(=S)NC(=O)c1cn(-c2ccccc2)nc1-c1ccc(OC)cc1`: the inhibition entry under setting [2] is “inactive”.
On the same count and under the same terms, the same measure for `Cc1onc(-c2ccccc2)c1C(=O)NC(=S)NNC(=O)c1ccncc1`: 1.78% (inactive).
Take `Cc1onc(-c2ccccc2)c1C(=O)Nc1sc2c(c1C#N)CCC2`: under setting [2], the inhibition is 2.67% [measured here: 10K pilot screen inhibition, stronger effect = higher value] and the outcome was inactive.
For `Cc1ccc(NC(=O)Nc2nnc(-c3ccccc3F)s2)cc1`, under setting [2], the inhibition was 0.72% (inactive).
The same measure, in the same setting: to `Cc1ccc(S(=O)(=O)N(C)c2ccc(C(=O)Nc3c(C)n(C)n(-c4ccccc4)c3=O)cc2)cc1` belongs 2.04% (inactive).
Consider `Cn1ncc(Br)c1C(=O)O`, for which the inhibition by setting is: (stronger effect = higher value) 0.63% (inactive); under setting [1], 1.4%.
As for `CCC1CSC(Nc2ccc(C(=O)/C=C/c3ccc(Br)cc3)cc2)=N1` (centres undefined), under setting [2], the inhibition is 0.39% (inactive).
On the same count and under the same terms, to `CCC1CSC(Nc2ccc(C(=O)/C=C/c3cccc(C)c3)cc2)=N1` (centres undefined) belongs 32.8% (inactive); to `CC1=C(C(=O)NC2CCCc3c2cnn3-c2cccc(C)c2C)OCCO1` (centres undefined), 1.75% (inactive); to `Cc1cc(C(=O)NC2CCCc3c2cnn3-c2cccc(C)c2C)n(C)n1` (centres undefined), “inactive”.
Same read-out and setting: to `O=C(NC1CCCc2c1cnn2-c1ccccc1F)c1ccncc1` (centres undefined) belongs “inactive”.
Same read-out and setting: to `COc1ccc(C(=O)NC2CCCc3c2cnn3-c2cc(F)cc(F)c2)c(OC)n1` (centres undefined) belongs 0.41% (inactive); to `COCCC(=O)NC1CCCc2c1cnn2-c1cccc(C)c1C` (centres undefined), “inactive”; to `O=C(NC1CCCc2c1cnn2-c1ccc(F)cc1F)c1ccccn1` (centres undefined), “inactive”.
For the molecule `O=C(CSc1nnc(Cc2ccccc2)c(=O)[nH]1)Nc1ccccc1`, the inhibition under setting [2] is 1.19% (inactive).
The same measure, in the same setting: the same measure for `CC1CCCC(=NNC(=O)C2COc3ccccc3O2)C1` (centres undefined): 1.68% (inactive).
On the same count and under the same terms, to `C=CCNc1n[nH]c(=S)s1` belongs 0.53% (inactive).
The same measure, in the same setting: the same measure for `Cc1cc(/C=C(\C#N)C(=O)Nc2ccccc2)c(C)n1-c1cccnc1`: 4.21% (inactive); for `CCC(NC(=O)Cc1c(C)c2cc3c(cc2oc1=O)OC(C)(C)CC3)C(=O)O` (centres undefined): 0.65% (inactive); for `C(=N\N1CCN(C(c2ccccc2)c2ccccc2)CC1)/c1ccc2c(c1)OCO2`: “inactive”.
`COC(=O)c1c(C)[nH]c(C(=O)C(C)OC(=O)c2c(C)noc2C)c1C` (centres undefined): the inhibition entry under setting [2] is “inactive”.
On the same count and under the same terms, to `O=C1N=C(N2CCOCC2)SC1=C1CCCCC1` belongs 1.03% (inactive); to `Cc1ccccc1-c1nc(CN2CCC(C(=O)NCCCN3CCCC(C)C3)CC2)c(C)o1` (centres undefined), 9.38% (inactive); to `Cc1oc(-c2ccc(Cl)cc2)nc1CN1CCC(C(=O)NCCCN2CCOCC2)CC1`, 2.07% (inactive).
Regarding `Cc1cccc(N2CCN(Cc3nc(-c4cccc(Cl)c4)oc3C)CC2)n1`, the inhibition result under setting [2] is “inactive”.
As to `CCN(CCNC(=O)C1CCN(Cc2nc(-c3ccc(Cl)cc3)oc2C)CC1)c1ccccc1`, under setting [2], the inhibition result is “inactive”.
Same read-out and setting: to `Cc1cc(N2CCN(Cc3nc(-c4ccc(F)cc4)oc3C)CC2)cc(C)n1` belongs 0.13% (inactive); to `Cc1oc(-c2ccc(Cl)cc2)nc1CN1CCC(C(=O)NCC2CCCO2)CC1` (centres undefined), 0.22% (inactive).
Same read-out and setting: the same measure for `CC(=O)c1cccc(-n2c(CCC(=O)O)ccc2-c2cccs2)c1`: “inactive”; for `COc1ccc(-c2nnc(SCC(=O)c3cccs3)n2-c2ccc(Cl)cc2)cc1`: 8.15% (inactive); for `O=C(N/N=C/c1cccnc1)C12CC3CC(CC(C3)C1)C2`: 2.16% (inactive).
As for `Cc1[nH]c2ccc(F)cc2c1CCN(Cc1cccnc1)C(=S)Nc1cccc(F)c1`, the inhibition under setting [2] is 2.61% (inactive).
Still for that read-out and setting: to `O=C(O)/C(=C\c1ccc(-c2ccc(F)cc2)o1)c1ccccc1` belongs 1.57% (inactive).
On the same count and under the same terms, the same measure for `COc1cccc(/C=C2/CCC(CN(C)C)C2=O)c1` (centres undefined): 48.7% (inactive); for `CN(C)CC1CC/C(=C\c2ccc(O)cc2)C1=O` (centres undefined): “inactive”.
Still for that read-out and setting: the same measure for `O=C(CSc1nc2c([nH]c3ccccc32)c(=O)n1-c1ccccc1F)NCC1CCCO1` (centres undefined): 9.1% (inactive); for `CCCN(Cc1nnc(-c2cccs2)o1)C(=O)c1cccc(S(=O)(=O)N2CCOCC2)c1`: 3.36% (inactive); for `O=C(c1cc(S(=O)(=O)N2CCCCC2)ccc1F)N1CCCCC1`: 2.62% (inactive).
As for `Cc1cc(C)nc(-n2nc(C)c(Oc3ccccc3O)c2C)n1`, the inhibition under setting [2] is 2.08% (inactive).
Same read-out and setting: to `Cc1nn(-c2ccccn2)c(C)c1Oc1ccccc1O` belongs 0.59% (inactive).
On to `CCOc1ccc(-c2ccc(SCc3ccccn3)nn2)cc1`, for which the inhibition under setting [2] is 8.3% (inactive).
Still for that read-out and setting: to `Cc1[nH]c(C)c(S(=O)(=O)N2CCN(c3cccc(Cl)c3)CC2)c1C(=O)N1CCCC1` belongs 1.13% (inactive).
Regarding `Cc1[nH]c(C)c(S(=O)(=O)N2CCN(c3cccc(C(F)(F)F)c3)CC2)c1C(=O)N1CCCC1`, the inhibition under setting [2] is 0.9% (inactive).
With `N=C1C(c2nc(-c3ccc(F)cc3)cs2)=C(O)CN1CCCN1CCOCC1`, the inhibition is 1.67% (inactive) (stronger effect = higher value) and 0.31% under setting [1].
As to `S=C(NCCCN1CCOCC1)N1CCN(c2nc(-c3ccc(Cl)cc3)cs2)CC1`, the inhibition under setting [2] is 1.38% (inactive).
In the case of `CCc1cc(=O)oc2cc(C)cc(OC(C)C(=O)NCCN3CCOCC3)c12` (centres undefined), under setting [2], the inhibition is 2.06% (inactive).
The same measure, in the same setting: to `CC(C)CCSc1nc2ccccc2[nH]1` belongs 0.68% (inactive).
The same measure, in the same setting: the same measure for `COc1ccc(OC)c(C(=O)COC(=O)COc2ccccc2F)c1`: 0.88% (inactive); for `Cc1ccc(OCCCCN2CCC(C)CC2)c(Br)c1`: 0.3% (inactive).
Still for that read-out and setting: the same measure for `Cc1ccc(OCCCCN2CCCCC2)c(Br)c1`: “inactive”; for `CN(Cc1ccccc1)C(=O)COC(=O)c1cc(Cl)nc(Cl)c1`: 2.37% (inactive); for `Cc1ccc(NC(=O)c2cccc(S(=O)(=O)N3CCN(C)CC3)c2)cc1F`: “inactive”.
Consider `COC(=O)c1c(NC(=O)c2ccccc2)sc2c1CC(C)(C)NC2(C)C`, for which the inhibition under setting [2] is 1.35% (inactive).
Still for that read-out and setting: to `CCOc1ccc(C(=O)Nc2sc3c(c2C(=O)OC)CC(C)(C)NC3(C)C)cc1` belongs 10.2% (inactive); to `COc1ccc(NC(=O)C2CCN(S(=O)(=O)c3cccc4nonc34)CC2)cc1`, 1.18% (inactive); to `O=C(O)c1cccc(N/N=C/c2cc(Br)cc(Br)c2O)c1`, 0.48% (inactive).
On the same count and under the same terms, the same measure for `O=C(O)c1ccccc1NN=Cc1ccccc1`: 0.89% (inactive); for `COc1ccc(CN2CCN(c3ccccc3F)CC2)cc1O`: 0.89% (inactive).
Same read-out and setting: the same measure for `CCc1ccc(Nc2nc(N3CCOCC3)nc(N3CCOCC3)n2)cc1`: 0.26% (inactive); for `Cn1cc(Br)c(C(=O)NNC(=O)c2ccc(Cl)cc2)n1`: 0.65% (inactive).
Regarding `CCCCC#Cc1cncc(C(=O)NN)c1`, the inhibition under setting [2] was 1.61% (inactive).
Still for that read-out and setting: to `CC1CCN(c2ccc(C(=O)O)cc2NS(=O)(=O)c2ccc(Br)cc2)CC1` belongs “inactive”.
The same measure, in the same setting: to `CC(=O)Nc1cccc(Oc2ncnc3scc(-c4ccc(C)cc4)c23)c1` belongs 7.98% (inactive); to `CC(=O)Nc1cccc(Oc2ncnc3scc(-c4ccccc4)c23)c1`, 11% (inactive).

Values taken from PubChem BioAssay AID588727 (Southern Research Specialized Biocontainment Screening …, 2011).
